Bioassay records deposited in PubChem BioAssay by several laboratories.
RecA intein inh – Mtb RecA intein splicing inhibitors, primary screen, biochemical, fluorescence, HTS | 0.75% of 290,000 active | cell-free RecA intein splicing | inhibition, % (test concentration not listed) | AID 2221, 2009 | Protein RecA (Mycobacterium tuberculosis (strain ATCC 25618 / H37Rv)), P9WHJ3; in the data active means inhibition above about 30%
FBA Mtb inh – Mtb FBA enzyme inhibitors, primary screen, biochemical, fluorescence, strain H37Rv; Fructose-bisphosphate aldolase (Mycobacterium tuberculosis (strain ATCC 25618 / H37Rv)), …; purified M. tuberculosis FBA, fluorescence read-out; inhibition, % at 1 µM; 2.3% of 360,000 active; in the data active means inhibition above about 27%
Target sequence (P9WQA3 whole entry, looked up): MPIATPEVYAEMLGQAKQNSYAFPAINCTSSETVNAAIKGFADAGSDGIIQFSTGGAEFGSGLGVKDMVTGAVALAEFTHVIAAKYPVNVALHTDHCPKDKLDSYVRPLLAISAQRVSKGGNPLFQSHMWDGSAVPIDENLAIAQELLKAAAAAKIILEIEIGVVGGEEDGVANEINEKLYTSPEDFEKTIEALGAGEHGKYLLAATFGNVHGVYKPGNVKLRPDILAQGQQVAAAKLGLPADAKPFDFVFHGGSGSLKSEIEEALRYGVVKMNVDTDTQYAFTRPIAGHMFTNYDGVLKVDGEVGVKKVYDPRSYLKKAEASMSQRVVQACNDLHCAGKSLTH
GDH-TPI inh – GDH-TPI coupling enzyme inhibitors, primary screen, artefact control for M. tuberculosis FBA inhibitor project, biochemical, absorbance, full deck. AID 588335, 2011. GDH-TPI coupled enzyme counterscreen, NADH absorbance. inhibition, % at 4.8 µM. 1.2% of 360,000 active
VHR inh abs – VHR1 phosphatase inhibitors, primary screen, biochemical, absorbance, uHTS | 0.52% of 290,000 active | AID 1654, 2009 | recombinant VHR phosphatase, pNPP absorbance | inhibition, % at 13.3 µM; in the data active means inhibition above about 50%
Target sequence (P51452 whole entry, looked up): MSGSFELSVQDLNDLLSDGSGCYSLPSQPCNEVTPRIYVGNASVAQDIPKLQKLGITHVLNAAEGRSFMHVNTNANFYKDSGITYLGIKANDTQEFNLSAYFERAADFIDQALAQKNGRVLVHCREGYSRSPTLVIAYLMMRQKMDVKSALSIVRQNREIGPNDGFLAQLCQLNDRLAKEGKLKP
CCHFV vOTU inh – CCHFV vOTU protease inhibitors, primary screen, biochemical, Pep-AMC substrate, fluorescence; AID 651958, 2012; 0.55% of 370,000 active; inhibition, % at 11.5 µM; Crimean-Congo hemorrhagic fever virus L polyprotein viral ovarian tumor (vOTU) protease …
SARS 3CLpro inh-1 – SARS-CoV 3CLpro protease inhibitors, primary screen, biochemical, quenched FRET; 0.14% of 290,000 active; inhibition, % at 6 µM; recombinant SARS-CoV 3CLpro, quenched FRET peptide cleavage; Replicase polyprotein 1ab (Severe acute respiratory syndrome coronavirus), P0C6X7; in the data active means inhibition above about 12%
SARS 3CLpro inh-2 – confirmation of SARS coronavirus 3C-like protease inhibitors, retest, confirmation, biochemical. shares compounds with SARS 3CLpro inh-1. QFRET protease activity assay, 3CLpro. inhibition, % at 6 µM. 36% of 380 active; in the data active means inhibition above about 13%
Of the large screens only hits and unclear results are named; the others gave an inactive call (follow-up assays come after a bar, where shown). Hits are enriched below; roughly 4.7% of the tested compounds scored in any of these assays. Unless noted, no stated cut-off is given here; in the data, active means inhibition above about 30%; inactive means the rest.

COc1ccc(NC(=O)NCCCN2CCN(c3ccc(F)cc3)CC2)cc1OC	none (no result: RecA intein inh, FBA Mtb inh, GDH-TPI inh, VHR inh abs, SARS 3CLpro inh-1)
Cc1ccc(S(=O)(=O)/C(=C/Cl)NC(=O)c2ccccc2)cc1	SARS 3CLpro inh-1 16 | SARS 3CLpro inh-2 23
CCOc1ccc(NC(=O)c2cccc(-n3cccc3)c2)cc1S(=O)(=O)N1CCOCC1	none (no result: RecA intein inh, VHR inh abs, SARS 3CLpro inh-1)
c1cncc(-c2ccnc3ncnn23)c1	none
O=C(c1cc(=O)[nH]c2ccccc12)N1CCN(c2ccccc2)CC1	SARS 3CLpro inh-1 32 | SARS 3CLpro inh-2 31
C=CCN1C(=O)S/C(=C/c2ccsc2)C1=O	none
Cc1cccc(N2CCN(C(=O)c3cc(=O)[nH]c4ccccc34)CC2)c1C	SARS 3CLpro inh-1 41 | SARS 3CLpro inh-2 55
O=C(C(=O)N1CCN(S(=O)(=O)c2ccc(F)cc2)CC1)c1cccc(C(F)(F)F)c1	none (no result: RecA intein inh, FBA Mtb inh, GDH-TPI inh, VHR inh abs, SARS 3CLpro inh-1)
CC1Cc2ccccc2N1C(=O)CN1CCC(n2nnc3cc(C(F)(F)F)ccc32)CC1 (stereo unspecified)	none
COC(=O)c1ccc(OC(=O)CN2C(=O)c3ccccc3C2=O)cc1	SARS 3CLpro inh-1 15 | SARS 3CLpro inh-2 14
COC(=O)c1ccccc1NC(=O)c1ccc2c(c1)OCCCO2	SARS 3CLpro inh-1 12 | SARS 3CLpro inh-2 inactive
Cc1cc(NC(=O)COC(=O)C(Nc2ccc(C(F)(F)F)cc2Cl)C(C)C)no1 (stereo unspecified)	SARS 3CLpro inh-1 14 | SARS 3CLpro inh-2 13
C=CCN1C(=O)c2ccc(C(=O)OCC(=O)Nc3ccc(S(N)(=O)=O)cc3)cc2C1=O	none (no result: VHR inh abs, SARS 3CLpro inh-1)
CCC(C)c1ccc(N(C(=O)c2ccco2)C(C(=O)NC2CCCC2)c2cccnc2)cc1 (stereo unspecified)	SARS 3CLpro inh-1 75 (no result: RecA intein inh) | SARS 3CLpro inh-2 75
Cc1cc(C)cc(NS(=O)(=O)c2ccc3[nH]cc(C(=O)N4CCc5ccccc54)c(=O)c3c2)c1	SARS 3CLpro inh-1 14 | SARS 3CLpro inh-2 inactive
CCC(C)N(Cc1ccc(OC)cc1OC)S(=O)(=O)c1cc(Br)ccc1Br (stereo unspecified)	none (no result: RecA intein inh, FBA Mtb inh, GDH-TPI inh, VHR inh abs, SARS 3CLpro inh-1)
O=C(CSc1n[nH]c(-c2cccs2)n1)N1CCCc2ccccc21	none
COCCCn1c(C(=O)Nc2ccc3c(c2)OCO3)cc2c(=O)n3ccccc3nc21	none
COc1ccc(C(c2c(O)cc(C)oc2=O)c2c(O)cc(C)oc2=O)cc1	none
O=C(Cn1c(-c2cncs2)nc2ccccc21)NC1CCCCC1	none (no result: RecA intein inh, FBA Mtb inh, GDH-TPI inh, VHR inh abs, SARS 3CLpro inh-1)
O=S1(=O)c2ccc(Br)cc2OC2CCCN1C2 (stereo unspecified)	none (no result: RecA intein inh, FBA Mtb inh, GDH-TPI inh, VHR inh abs, SARS 3CLpro inh-1)
CC(=O)OCCCN1CCC2(CCCCC2)C1=O	none (no result: RecA intein inh, FBA Mtb inh, GDH-TPI inh, VHR inh abs, SARS 3CLpro inh-1)
COc1ccc(S(=O)(=O)N2CCN(C(=O)Nc3ccccc3OC)CC2)cc1	SARS 3CLpro inh-1 13 | SARS 3CLpro inh-2 inactive
Cc1ccsc1/C=N/NC(=O)c1cccs1	none
CC(=O)Nc1cc([N+](=O)[O-])ccc1OCc1ccccc1	none (no result: RecA intein inh, VHR inh abs, SARS 3CLpro inh-1)
O=C(O)/C=C\C(=O)Nc1ccc(N2CCN(c3ccc(Cl)cc3)CC2)cc1	none
COc1ccc(C)cc1NC(=O)CSc1nc2scc(C)c2c(=O)[nH]1	SARS 3CLpro inh-1 13 | SARS 3CLpro inh-2 inactive
Cc1ccc(-n2nnnc2SCC(=O)NC(C(=O)O)(c2ccccc2)c2ccccc2)cc1C	SARS 3CLpro inh-1 14 | SARS 3CLpro inh-2 inactive
COCCN1Cc2cc(C(=O)OC)c3c(c2C1=O)c1cc(OC)ccc1n3S(C)(=O)=O	none (no result: RecA intein inh, FBA Mtb inh, GDH-TPI inh, VHR inh abs, SARS 3CLpro inh-1)
CCN(CC)C(=O)[C@H]1C[C@@H]2[C@H](C[C@@H](c3ccccc3)[C@H]1C)N(c1ccc(F)cc1)C(=O)N2CCCOc1ccccc1	none (no result: RecA intein inh, FBA Mtb inh, GDH-TPI inh, VHR inh abs, SARS 3CLpro inh-1)
CC1=CC(C#N)(C#N)C(C#N)(C#N)C(c2ccccc2)N1 (stereo unspecified)	none (no result: FBA Mtb inh, GDH-TPI inh, CCHFV vOTU inh)
O=[N+]([O-])c1cc(-n2cccc2)ccc1N1CCOCC1	none
CCOc1ccc(N(Cc2cc3ccc(C)cc3[nH]c2=O)S(=O)(=O)c2ccccc2)cc1	SARS 3CLpro inh-1 13 | SARS 3CLpro inh-2 inactive
COc1ccccc1/C=C/C(=O)c1cc(Br)ccc1OC(=O)c1ccco1	SARS 3CLpro inh-1 15 (no result: VHR inh abs) | SARS 3CLpro inh-2 50
C[C@@H]1NC(=O)c2cc([N+](=O)[O-])cc(I)c2NCCCC[C@@H](C(N)=O)NC(=O)[C@H](CC(N)=O)NC1=O	SARS 3CLpro inh-1 14 (no result: RecA intein inh, FBA Mtb inh, GDH-TPI inh, CCHFV vOTU inh) | SARS 3CLpro inh-2 inactive
Cc1onc(-c2ccccc2)c1C(=O)Nc1nnc(C(C)C)s1	none
CCCC(=O)NC(c1ccco1)c1cc(Cl)c2cccnc2c1O (stereo unspecified)	none
O=C(CSc1ccccn1)Nc1nonc1[N+](=O)[O-]	SARS 3CLpro inh-1 41 | SARS 3CLpro inh-2 49
CCCCN1CCc2c1nc1ccc(Br)cc1c2N	none
CC(=O)N(c1ccc(C(F)(F)F)cc1)S(=O)(=O)c1ccc(N2C(=O)CCC2=O)cc1	SARS 3CLpro inh-1 13 | SARS 3CLpro inh-2 inactive
Cc1ccc(/C=C/C(=O)c2cc(Br)ccc2OC(=O)c2ccco2)cc1	SARS 3CLpro inh-1 23 | SARS 3CLpro inh-2 32
CC(=O)Nc1ccc(NC(=O)C/C(C)=N/NC(=O)COc2cc(C)c(Br)cc2Br)cc1	SARS 3CLpro inh-1 16 | SARS 3CLpro inh-2 inactive
CCOC(=O)Cc1csc(NC(=O)/C=C/c2ccc(Cl)cc2)n1	none
O=C(O)c1ccc(N/N=C/c2ccc(-c3ccccc3)cc2)cc1	none
COc1cccc(CNC(=O)CN(c2ccc(C(C)C)cc2)S(=O)(=O)c2c(C)noc2C)c1	SARS 3CLpro inh-1 15 | SARS 3CLpro inh-2 inactive
CC(C)OP(=O)(OC(C)C)C1(NS(=O)(=O)c2ccc(Cl)cc2)C=C(Cl)C(=O)C(Cl)=C1	SARS 3CLpro inh-1 17 | SARS 3CLpro inh-2 inactive
Cc1cc(=O)oc2c(C)c(OC(=O)c3ccco3)ccc12	none
CCc1ccc(N(C(=O)c2ccco2)C(C(=O)NC2CCCC2)c2cccnc2)cc1 (stereo unspecified)	SARS 3CLpro inh-1 16 (no result: RecA intein inh) | SARS 3CLpro inh-2 inactive
O=C1C2C(c3ccccc3)C=CC(c3ccccc3)C2C(=O)N1c1cccnc1 (stereo unspecified)	SARS 3CLpro inh-1 20 | SARS 3CLpro inh-2 70
COc1ccc(OC)c(S(=O)(=O)Nc2cc(C(=O)O)ccc2N2CC3CC(C2)c2cccc(=O)n2C3)c1 (stereo unspecified)	none
